Active and inactive are the calls of the source. Unless noted, calls come from the whole dose curve; as a rule, active = well fitted curve in the direction sought with a large enough effect in the repeat runs; inconclusive = weak or mixed curves; inactive = no such curve, though single readings can be large; an effect the other way counts as inactive or inconclusive.

Data on 16 compounds can be found in PubChem BioAssay (Tox21).

The nature of test [1]: qHTS assay to identify small molecule antagonists of the thyroid receptor (TR) signaling pathway - cell viability counter screen (AID 743064). Note: nearly all actives have a fitted effect of over 50% in size. Note: potency is the fitted concentration of half-maximal effect. Put shortly:
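Rat GH3 pituitary tumor cells stably expressing two TR response elements driving luciferase were plated, rested 4 h, then dosed with library compounds and T3 (1 nM final). After 23.5 h at 37 °C, CellTiter-Fluor was added for 30 min and fluorescence recorded.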
On the technique in general: qHTS replaces the single test concentration by a dilution series.

For test [2], the system named is thyroid hormone receptor (rat, GH3 cells). Briefly: qHTS assay to identify small molecule agonists of the thyroid receptor (TR) signaling pathway (AID 743066; calls by dose curve).
Test [3] is described as follows: qHTS assay to identify small molecule antagonists of the estrogen receptor alpha (ER-alpha) signaling pathway - cell viability counter screen (AID 743074; calls by dose curve;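 note: HEK293 cells carrying ER-alpha-UAS-bla reporter stimulated with 17beta-estradiol; nearly all actives have a fitted effect of over 45% in size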).
In the next test the target is Aromatase (Homo sapiens) (UniProt P11511). Briefly: qHTS assay to identify aromatase inhibitors (AID 743083). Note: nearly all actives have a fitted effect of over 55% in size. Note: potency is the fitted concentration of half-maximal effect.
Test [4] can be described thus: qHTS assay to identify aromatase inhibitors - cell viability counter screen (AID 743084).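 Note: cells stimulated with testosterone during compound exposure; nearly all actives have a fitted effect of over 55% in size.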 Note: potency is the fitted concentration of half-maximal effect.
The target of test [5] is Aryl hydrocarbon receptor (Homo sapiens) (UniProt P35869). Briefly: qHTS assay to identify small molecule that activate the aryl hydrocarbon receptor (AhR) signaling pathway (AID 743085).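 For activation: HG2L7.5c1 human HepG2 liver cells with stably integrated DRE-driven firefly reporter; series mostly up to about 70 µM.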 Note: nearly all actives have a fitted effect of over 15% in size. Note: potency is the fitted concentration of half-maximal effect. An outline of the steps:
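Compounds were tested in HepG2 hepatocellular carcinoma cells harbouring a stably integrated luciferase gene under control of 20 DREs. Increased reporter signal after 24 h treatment at 37C was taken as AhR activation.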

Test [6] in a line: qHTS assay to identify small molecule that activate the aryl hydrocarbon receptor (AhR) signaling pathway - cell viability counter screen (AID 743086).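 Note: HepG2 liver cells carrying the AhR DRE luciferase reporter; series mostly up to about 70 µM; nearly all actives have a fitted effect of over 45% in size.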 An outline of the steps:
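HepG2-AhR-luc (HG2L7.5c1) cells, 4000/well, treated 24 h at 37 C with compound; viability measured as CellTiter-Fluor fluorescence after 30 min in the same wells as the luciferase read.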

The target in test [7] is Peroxisome proliferator-activated receptor gamma (Homo sapiens) (UniProt P37231). Briefly: qHTS assay to identify small molecule agonists of the peroxisome proliferator-activated receptor gamma (PPARg) signaling pathway (AID 743094; active = well fitted activation curve with a large enough effect in the signal ratio in the repeat runs, not every such curve was filed as active; inconclusive = weak or mixed curves, or effect the other way; inactive = no such curve, though single readings can be large or run the other way; the % refers to the signal ratio). An outline of the steps: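 GeneBLAzer PPARg UAS-bla HEK293H cells carrying a stably integrated beta-lactamase reporter were pre-incubated 5 h at 37C, then exposed to compounds in DMSO for 17 h at 37C; LiveBLAzer B/G FRET substrate was added for 1 h at room temperature and fluorescence read.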

Test [8] has the same target. Briefly: qHTS assay to identify small molecule antagonists of the peroxisome proliferator-activated receptor gamma (PPARg) signaling pathway (AID 743191; calls by dose curve; note: series mostly up to about 63 µM; nearly all actives have a fitted effect of over 30% in size). Put shortly: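 GeneBLAzer PPARg UAS-bla HEK293H cells, 5 h post-plating, exposed to compounds 17 h at 37C. LiveBLAzer B/G FRET substrate added for 1 h at room temperature; beta-lactamase reporter read by fluorescence intensity.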

Test [9] is described as follows: qHTS assay to identify small molecule antagonists of the peroxisome proliferator-activated receptor gamma (PPARg) signaling pathway - cell viability counter screen (AID 743194). Note: nearly all actives have a fitted effect of over 55% in size. Note: potency is the fitted concentration of half-maximal effect. An outline of the steps:
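Cytotoxicity counter screen in PPARg-bla HEK293H cells, same wells as reporter assay. Compounds plus 50 nM rosiglitazone (final) for 17 h at 37 C, then viability read by CellTiter-Glo luminescence.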

Test [10] is described as follows: qHTS assay for small molecule agonists of the antioxidant response element (ARE) signaling pathway (AID 743202; active = well fitted activation curve with a large enough effect in the signal ratio in the repeat runs, not every such curve was filed as active; inconclusive = weak or mixed curves, or effect the other way; inactive = no such curve, though single readings can be large or run the other way; the % refers to the signal ratio). An outline of the steps: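 ARE-bla HepG2 cells (beta-lactamase reporter under the antioxidant response element), plated 5 hours, then exposed to compounds 16 hours at 37 C. LiveBLAzer B/G FRET substrate added for 2 hours at room temperature; fluorescence intensity read.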

Test [11] can be described thus: qHTS assay for small molecule agonists of the antioxidant response element (ARE) signaling pathway - cell viability counter screen (AID 743203; calls by dose curve; note: nearly all actives have a fitted effect of over 55% in size; note: potency is the fitted concentration of half-maximal effect). Put shortly: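 CellSensor ARE-bla HepG2 cells, 2,000 per well, rested 5 hrs at 37C/5% CO2, then exposed to compound in DMSO for 16 hrs; viability read as CellTiter-Glo luminescence after 30 min at room temperature, in the reporter wells.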

Test [12] is described as follows: qHTS assay for small molecule activators of the heat shock response signaling pathway - cell viability counter screen (AID 743209). Note: nearly all actives have a fitted effect of over 50% in size. Note: potency is the fitted concentration of half-maximal effect. An outline of the steps:
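CellSensor HSE-bla HeLa cells, plated overnight at 37 C/5% CO2, were exposed to compounds in DMSO for 5 h at 37 C. Viability was then read in the same wells by CellTiter-Glo luminescence after 30 min at room temperature.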

Test [13] concerns the target Estrogen receptor (Homo sapiens) (UniProt P03372). Briefly: qHTS assay to identify small molecule antagonists of the estrogen receptor alpha (ER-alpha) signaling pathway (AID 743069; active = well fitted curve in the direction sought with a large enough effect in the signal ratio in the repeat runs, not every such curve was filed as active; inconclusive = weak or mixed curves, or effect the other way; inactive = no such curve, though single readings can be large or run the other way; the % refers to the signal ratio; note: potency is the fitted concentration of half-maximal effect). Put shortly:
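HEK293 ER-alpha-UAS-bla GripTite cells, held overnight in 2% charcoal-stripped FBS, 5,000 cells/well, preincubated 4 h, then compound plus 17beta-estradiol for 18 h at 37C. Beta-lactamase read by LiveBLAzer B/G FRET substrate, 2 h at room temperature.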

Test [14] shares this target. Briefly: qHTS assay to identify small molecule agonists of the estrogen receptor alpha (ER-alpha) signaling pathway (AID 743075; calls by dose curve; note: potency is the fitted concentration of half-maximal effect).
Test [15] shares this target. Briefly: qHTS assay to identify small molecule agonists of the estrogen receptor alpha (ER-alpha) signaling pathway using the BG1 cell line (AID 743079). Note: nearly all actives have a fitted effect of over 20% in size. Note: potency is the fitted concentration of half-maximal effect.
Test [16] in a line: qHTS assay to identify small molecule antagonists of the estrogen receptor alpha (ER-alpha) signaling pathway using the BG1 cell line (AID 743080; calls by dose curve;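 note: BG1 cells stimulated with 17beta-estradiol alongside compound; series mostly up to about 70 µM; nearly all actives have a fitted effect of over 25% in size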). Put shortly: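 Endogenous full-length ER-alpha in BG1-Luc-4E2 cells drives a stably integrated 4×ERE luciferase gene; compounds were tested against 17beta-estradiol over 21.5 h, with luminescence and multiplexed viability fluorescence recorded.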

The nature of test [17]: qHTS assay to identify small molecule antagonists of the estrogen receptor alpha (ER-alpha) signaling pathway using the BG1 cell line - cell viability counter screen (AID 743081).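 Note: compound given together with 17beta-estradiol as the ER stimulus; nearly all actives have a fitted effect of over 45% in size.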 Note: potency is the fitted concentration of half-maximal effect.
Test [18] is described as follows: qHTS assay to identify small molecule antagonists of the thyroid receptor (TR) signaling pathway (AID 743065). Note: nearly all actives have a fitted effect of over 55% in size. Note: potency is the fitted concentration of half-maximal effect. An outline of the steps:
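GH3.TRE-Luc rat pituitary cells (two TREs driving luciferase) were dosed with compound, then stimulated with 1 nM T3 (final) for 23.5 h at 37 C. ONE-Glo luminescence was the read-out, with CellTiter-Fluor fluorescence as the cytotoxicity counter-screen.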

A short description of test [19]: qHTS assay for small molecule activators of the heat shock response signaling pathway (AID 743210; active = well fitted activation curve with a large enough effect in the signal ratio in the repeat runs, with a control signal flat, not every such curve was filed as active; inconclusive = weak or mixed curves; the % refers to the signal ratio; note: series mostly up to about 63 µM). Put shortly:
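HSE-bla HeLa cells (beta-lactamase reporter under heat shock response elements), plated overnight, then exposed to compounds 5 h at 37 C; LiveBLAzer B/G FRET substrate added, 2.5 h at room temperature, fluorescence intensity read.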

Chain of Aryl hydrocarbon receptor (Homo sapiens) (P35869 whole entry, looked up): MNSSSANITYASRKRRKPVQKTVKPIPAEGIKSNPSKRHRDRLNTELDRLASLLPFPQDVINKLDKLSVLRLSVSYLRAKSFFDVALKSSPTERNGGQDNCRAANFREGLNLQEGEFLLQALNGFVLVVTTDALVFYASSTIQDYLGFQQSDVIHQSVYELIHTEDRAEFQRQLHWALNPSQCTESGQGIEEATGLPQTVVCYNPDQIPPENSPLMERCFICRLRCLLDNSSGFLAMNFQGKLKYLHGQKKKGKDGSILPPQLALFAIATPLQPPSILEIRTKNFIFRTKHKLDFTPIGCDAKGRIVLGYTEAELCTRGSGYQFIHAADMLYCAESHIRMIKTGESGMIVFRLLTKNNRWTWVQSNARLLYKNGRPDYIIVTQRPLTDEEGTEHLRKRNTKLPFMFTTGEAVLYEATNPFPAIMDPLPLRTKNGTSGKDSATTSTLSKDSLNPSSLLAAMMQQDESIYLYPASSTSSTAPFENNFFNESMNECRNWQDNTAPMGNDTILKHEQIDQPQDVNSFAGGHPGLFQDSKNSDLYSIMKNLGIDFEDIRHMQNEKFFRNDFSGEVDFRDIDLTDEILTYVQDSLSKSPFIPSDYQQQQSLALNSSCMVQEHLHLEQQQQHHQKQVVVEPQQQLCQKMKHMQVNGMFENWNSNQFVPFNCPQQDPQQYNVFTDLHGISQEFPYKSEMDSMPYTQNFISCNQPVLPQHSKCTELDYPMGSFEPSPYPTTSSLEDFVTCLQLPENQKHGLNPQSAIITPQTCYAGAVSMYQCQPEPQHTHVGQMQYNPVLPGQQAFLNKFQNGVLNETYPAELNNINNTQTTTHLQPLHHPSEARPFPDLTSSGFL
Chain of Peroxisome proliferator-activated receptor gamma (Homo sapiens) (P37231 whole entry, looked up): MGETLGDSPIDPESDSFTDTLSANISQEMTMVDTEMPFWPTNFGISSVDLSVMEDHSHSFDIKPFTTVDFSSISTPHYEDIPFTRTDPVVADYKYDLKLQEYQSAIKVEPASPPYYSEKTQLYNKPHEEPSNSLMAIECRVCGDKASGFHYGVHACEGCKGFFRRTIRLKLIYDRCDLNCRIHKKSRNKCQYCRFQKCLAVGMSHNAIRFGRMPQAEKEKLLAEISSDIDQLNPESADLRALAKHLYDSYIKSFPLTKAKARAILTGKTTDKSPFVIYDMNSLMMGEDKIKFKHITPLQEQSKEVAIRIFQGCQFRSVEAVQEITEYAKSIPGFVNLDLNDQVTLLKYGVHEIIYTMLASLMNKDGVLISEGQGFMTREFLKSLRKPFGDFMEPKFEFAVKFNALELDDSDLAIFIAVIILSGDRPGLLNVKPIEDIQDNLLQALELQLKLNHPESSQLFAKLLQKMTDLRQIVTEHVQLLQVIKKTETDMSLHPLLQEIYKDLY
Chain of Aromatase (Homo sapiens) (P11511 whole entry, looked up): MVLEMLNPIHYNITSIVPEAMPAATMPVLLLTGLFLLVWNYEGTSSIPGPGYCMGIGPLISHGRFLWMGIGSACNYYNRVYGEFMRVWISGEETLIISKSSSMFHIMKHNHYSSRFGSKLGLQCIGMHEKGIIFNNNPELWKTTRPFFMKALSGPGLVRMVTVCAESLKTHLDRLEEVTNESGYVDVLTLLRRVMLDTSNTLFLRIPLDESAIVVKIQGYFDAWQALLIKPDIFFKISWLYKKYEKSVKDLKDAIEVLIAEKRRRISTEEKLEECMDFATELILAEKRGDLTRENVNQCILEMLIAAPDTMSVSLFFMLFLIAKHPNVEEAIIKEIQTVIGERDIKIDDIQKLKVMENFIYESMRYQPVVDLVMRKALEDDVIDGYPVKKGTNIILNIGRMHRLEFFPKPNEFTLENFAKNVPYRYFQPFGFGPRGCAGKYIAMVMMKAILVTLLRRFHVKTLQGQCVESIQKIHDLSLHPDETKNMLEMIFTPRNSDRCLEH
Chain of Estrogen receptor (Homo sapiens) (P03372 whole entry, looked up): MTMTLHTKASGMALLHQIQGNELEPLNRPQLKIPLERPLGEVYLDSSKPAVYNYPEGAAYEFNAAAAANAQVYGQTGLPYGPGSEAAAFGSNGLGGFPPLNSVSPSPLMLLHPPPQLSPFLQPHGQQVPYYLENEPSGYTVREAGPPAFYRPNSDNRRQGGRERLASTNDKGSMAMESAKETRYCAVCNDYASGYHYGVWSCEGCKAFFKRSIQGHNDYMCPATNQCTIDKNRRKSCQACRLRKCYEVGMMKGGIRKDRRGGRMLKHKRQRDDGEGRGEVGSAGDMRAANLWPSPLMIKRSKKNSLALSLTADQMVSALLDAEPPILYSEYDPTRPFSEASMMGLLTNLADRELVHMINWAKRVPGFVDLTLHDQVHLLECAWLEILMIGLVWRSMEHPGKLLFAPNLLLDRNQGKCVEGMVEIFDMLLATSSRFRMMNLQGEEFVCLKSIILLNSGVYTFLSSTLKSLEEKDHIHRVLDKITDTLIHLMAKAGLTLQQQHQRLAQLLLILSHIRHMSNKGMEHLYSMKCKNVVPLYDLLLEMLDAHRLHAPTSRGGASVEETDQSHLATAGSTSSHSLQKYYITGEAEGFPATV

In the case of `OC[C@H]1O[C@H](O[C@H]2O[C@H](CO)[C@@H](O)[C@H](O)[C@H]2O)[C@H](O)[C@@H](O)[C@@H]1O`, the Potency entry (in [1]; in test [3]; with Aromatase (Homo sapiens); in test [4]; in test [5]; in [6]) was “inactive” throughout. Moreover, the Potency result in test [7], in test [8], in test [9], in [10], in [11] and in [12] was “inactive” each time. Moreover, in test [2], the result was inactive.

`Cc1cc(C(C)(C)C)c(O)c(C)c1Cn1c(=O)n(Cc2c(C)cc(C(C)(C)C)c(O)c2C)c(=O)n(Cc2c(C)cc(C(C)(C)C)c(O)c2C)c1=O`: the Potency entry in test [1], in test [3], in [14], in [15], in [16] and in [17] was “inactive” each time. In addition, the Potency entry in test [4], in test [5], in test [6], in [7], in test [9] and in test [11] was “inactive” throughout. Also, the Potency result in [12] is “inactive”. Moreover, in test [2], the call was inactive. Further, the Potency in test [13] was 17.4 µM [inconclusive] (active).

`CCOC(=O)c1ccc(C2CCC(NC[C@H](O)COc3ccc(O)c(NS(C)(=O)=O)c3)CC2)cc1` (stereo not given in full): the Potency in [1] is 39.9 µM (active); in [18] it was 28.3 µM (active); in test [11], 50.2 µM (active). The Potency entry in [17], in [5], in test [8], in [12] and in [19] was “inactive” throughout.

For `CCCCCCCCCCCCOC(=O)c1ccc(O)cc1`, the Potency in test [1] is 30.9 µM (active); in [18] it was 27.5 µM (active); in test [13] it was 44 µM [inconclusive] (active); with Aromatase (Homo sapiens) it was 30.9 µM (active); in test [11], 61.6 µM (active). Also, the Potency entry in test [3], in test [14], in test [15], in [17], in [5] and in test [6] was “inactive” throughout. For the same compound, the Potency entry in test [7] was “inactive”.

As for `Clc1sc(Cl)c(Cl)c1Cl`, the Potency result in [1], in test [13], in test [3], in [14], in test [15] and in test [16] was “inactive” in each case. The Potency result (in test [17]; with Aromatase (Homo sapiens); in test [4]; in [5]; in [6]; in test [7]) was “inactive” throughout. The Potency result in test [8], in test [9], in [12] and in [19] was “inactive” in each case.

In the case of `CC1(C)CCC[C@]2(C)[C@H]3CCO[C@]3(C)CC[C@@H]12`, the Potency entry (in test [1]; in test [3]; in [17]; in the test with Aromatase (Homo sapiens); in test [4]; in [5]) was “inactive” throughout. The Potency entry in [6], in test [7], in test [9], in [10], in test [11] and in test [12] was “inactive” each time. Moreover, in test [19], the Potency entry is “inactive”.

On to `Oc1cc(Cl)cc(Cl)c1Cl`, for which the Potency entry in test [1], in [14], in test [16], in [4], in [6] and in [7] was “inactive” in each case. Besides, the Potency result in test [9], in [12] and in test [19] was “inactive” throughout. The outcome in [2] was inactive.

`CC1(C)CC(O)CC(C)(C)N1`: the Potency entry in test [18], in test [13], in [3], in test [14], in test [15] and in test [16] was “inactive” throughout. Moreover, the Potency result (in [17]; with Aromatase (Homo sapiens); in test [4]; in test [6]; in [7]; in test [9]) was “inactive” in each case. The Potency entry in [10], in [11] and in test [12] was “inactive” each time. Further, the result in [2] was inactive.

In the case of `C=CC(=O)Nc1cc2c(Nc3ccc(F)c(Cl)c3)ncnc2cc1OCCCN1CCOCC1`, the Potency is 5.31 µM (active) in test [1], 23.9 µM [inconclusive] (active) in [14], 29.8 µM (active) in [15] and 29.8 µM (active) in [9]. The Potency entry (in the test with Aromatase (Homo sapiens); in [4]; in test [5]; in test [7]; in test [12]) was “inactive” each time.

As to `CC(C)(C)C1CCC(=O)CC1`, the Potency entry in test [1], in [13], in [3], in test [14], in test [15] and in [16] was “inactive” each time. Moreover, the Potency result (in test [17]; in the test with Aromatase (Homo sapiens); in test [4]; in test [5]; in [6]; in [7]) was “inactive” each time. The Potency result in [8], in [9] and in [11] was “inactive” each time.

As to `CCC(C)[O-].CCC(C)[O-].CCOC(=O)/C=C(/C)[O-].[Al+3]`, the Potency result in test [1], in [3], in test [17], in [6], in [9] and in test [11] was “inactive” each time. Moreover, the Potency result in test [12] and in test [19] was “inactive” each time.

For `COC(=O)Nc1nc2ccc(C(=O)c3ccccc3)cc2[nH]1`, the Potency in test [1] was 0.285 µM (active); in test [5] it was 4.52 µM (active). Also, the Potency entry (in [13]; in test [15]; in test [16]; in test [17]; with Aromatase (Homo sapiens); in test [4]) was “inactive” in each case. Further, the Potency result in test [6], in test [7], in [9], in test [12] and in test [19] was “inactive” each time.

As for `CNc1ccc([N+](=O)[O-])cc1`, the Potency in [18] is 27.4 µM (active); in [15], 34.4 µM (active); in test [17], 48.7 µM (active); with Aromatase (Homo sapiens) it was 12.2 µM (active); in test [4], 34.4 µM (active); in [5], 54.6 µM (active). The Potency in test [12] is 12.3 µM (active). For the same compound, in [2], the result was inactive. The Potency entry in test [13], in [3], in test [14], in test [7], in test [9] and in test [10] was “inactive” throughout.

As for `Nc1nc(-c2ccccc2)cs1`, the Potency result (in [1]; in test [3]; in test [17]; with Aromatase (Homo sapiens); in test [4]; in [6]) was “inactive” throughout. Further, the Potency result in [7], in test [9], in test [11] and in test [12] was “inactive” in each case. The Potency in [5] was 24.3 µM (active).

As to `CCOC(=O)NNc1ccc(N(CC)CC(C)O)nn1` (stereo not given), the Potency result in test [1], in [13], in test [3], in test [14], in test [15] and in test [16] was “inactive” in each case. The Potency result (in [17]; in the test with Aromatase (Homo sapiens); in [4]; in test [5]; in test [6]; in [7]) was “inactive” each time. The Potency result in [8], in test [9], in test [12] and in [19] was “inactive” in each case.

As for `O=c1oc2cc(O)ccc2c2oc3cc(O)ccc3c12`, the Potency entry (in test [1]; in [17]; with Aromatase (Homo sapiens); in test [6]; in [9]; in test [12]) was “inactive” each time.
